# PubChem BioAssay AID485346 (Sanford-Burnham Center for Chemical Genomics, 2010)
# In all, about 330,000 compounds went through this assay and about 10,000 (3%) were called active. What follows is part of a selection rich in actives, with near analogues and random picks from the rest. A number with no mark means an inactive call.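 Rule for the calls: active = inhibition of at least 50% at 8 µM in the primary screen; inactive = the rest.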
# Target: Protein Mdm4 (Homo sapiens) + E3 ubiquitin-protein ligase Mdm2 (Homo sapiens) (UniProt O15151+Q00987)
# Assay: disruptors of Mdm2/MdmX RING complex – cell-based, luminescence, split luciferase, SaOS-2, uHTS, primary screen (AID 485346)
# Conditions: SaOS-2 split-luciferase Mdm2/MdmX complementation, at 8 µM, active compounds read high
# Chain of Protein Mdm4 (Homo sapiens) + E3 ubiquitin-protein ligase Mdm2 (Homo sapiens) (O15151 whole entry, looked up): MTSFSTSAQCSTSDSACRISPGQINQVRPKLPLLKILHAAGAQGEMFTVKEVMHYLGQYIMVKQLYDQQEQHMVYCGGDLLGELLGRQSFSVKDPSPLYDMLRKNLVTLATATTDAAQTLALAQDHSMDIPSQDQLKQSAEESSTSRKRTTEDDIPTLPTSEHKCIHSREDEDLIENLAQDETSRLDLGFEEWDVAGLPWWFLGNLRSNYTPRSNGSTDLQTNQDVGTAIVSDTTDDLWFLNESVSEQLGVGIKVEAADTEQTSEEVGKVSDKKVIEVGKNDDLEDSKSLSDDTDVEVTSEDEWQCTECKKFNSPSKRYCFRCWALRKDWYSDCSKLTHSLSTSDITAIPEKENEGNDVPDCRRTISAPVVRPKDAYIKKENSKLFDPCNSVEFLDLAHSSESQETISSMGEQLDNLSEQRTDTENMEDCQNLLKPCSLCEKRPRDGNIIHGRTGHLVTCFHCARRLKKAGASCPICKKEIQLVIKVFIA
# Chain of Protein Mdm4 (Homo sapiens) + E3 ubiquitin-protein ligase Mdm2 (Homo sapiens) (Q00987 whole entry, looked up): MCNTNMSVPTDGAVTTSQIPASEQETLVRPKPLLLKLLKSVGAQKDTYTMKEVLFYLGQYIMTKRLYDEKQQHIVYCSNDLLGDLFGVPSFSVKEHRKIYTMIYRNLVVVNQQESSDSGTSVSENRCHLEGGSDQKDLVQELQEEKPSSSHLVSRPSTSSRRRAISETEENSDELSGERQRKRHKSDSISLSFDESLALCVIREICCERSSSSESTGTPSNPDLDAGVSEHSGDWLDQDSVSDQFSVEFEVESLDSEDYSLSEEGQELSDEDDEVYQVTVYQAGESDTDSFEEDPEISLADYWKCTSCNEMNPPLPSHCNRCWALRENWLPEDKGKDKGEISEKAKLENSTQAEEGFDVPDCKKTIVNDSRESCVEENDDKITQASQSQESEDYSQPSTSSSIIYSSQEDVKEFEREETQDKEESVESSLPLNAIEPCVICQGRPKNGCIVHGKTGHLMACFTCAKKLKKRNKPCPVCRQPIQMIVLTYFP
row,Structure (SMILES),inhibition
1,CS(=O)(=O)c1ccc2nc(NC(=O)c3ccc(Cl)nc3)sc2c1,20.5%
2,Cc1nnc(N/N=C/C2CC=CCC2)[nH]c1=O (stereo unspecified),12.6%
3,Cc1c(C(=O)NCCN2CCOCC2)sc2nc(-c3ccc(F)cc3)cn12,7.76%
4,Cc1cccc(-c2oc3ccc(-c4ccc5c(c4)OCO5)cc3c2C#Cc2cncn2C)c1,62.2% (active)
5,O=C(NC1(C(F)(F)F)NC(=O)N(C2CCCCC2)C1=O)c1ccco1 (stereo unspecified),1.56%
6,COc1ccc(CN(C)C(=S)Nc2ccc(Cl)cc2Cl)cc1,2.13%
7,O=C(C1CC1)N1N=C(c2ccc(Br)cc2)CC1(O)C(F)(F)F (stereo unspecified),-5.88%
8,C=CCNC(=O)/C=C/c1ccc(C(C)C)cc1,-111%
9,COc1cc([N+](=O)[O-])ccc1NC(=O)COC(=O)CCOc1ccc(C)cc1,57.2% (active)
10,COc1ccc2cc1Oc1ccc(cc1)C[C@H]1c3cc(c(OC)cc3CCN1C)Oc1c(O)c(OC)cc3c1[C@H](C2)N(C)CC3,98.4% (active)
11,COc1cc(Cl)c(C)cc1NC(=O)[C@@H]1CCCN1C(=O)c1cccs1,6.14%
12,O=C(O)CS/C(=C\c1ccc(F)cc1)c1nc2ccccc2s1,21.7%
13,O=C1/C(=C\c2ccccc2Cl)SC(=S)N1CCC(=O)N1CCCc2ccccc21,99.5% (active)
14,COc1ccc(CC(=O)NCc2nnc(SCC(=O)Nc3ncc(C)s3)n2C)cc1,6.63%
15,O=C(NN1C(=O)C2C(C1=O)C1C=CC2C12CC2)c1ccccc1Cl (stereo unspecified),4.22%
16,CC1CCC(N2CC(=O)N(Cc3ccc4c(c3)OCO4)C(c3ccc(F)cc3)C2=O)CC1 (stereo unspecified),-7.03%
17,Cc1cc(C)n(-c2ccc(C(=O)O)cc2[N+](=O)[O-])n1,-9.75%
18,NS(=O)(=O)c1ccc(CCNC(=O)c2ccc([N+](=O)[O-])cc2[N+](=O)[O-])cc1,-0.842%
19,CCN1C(=O)c2cccc3c(S(=O)(=O)Nc4ccccc4O)ccc1c23,62.5% (active)
20,C=CCn1c(SCC(=O)NCCCO)nc2sc3c(c2c1=O)CCC3,0.393%
21,COC(=O)C1=C(C(=O)OC)[C@@H]2N(C)c3ccccc3[C@@]23C[C@@H](C(=O)OC)N(C(=O)c2ccco2)C3=N1,30%
22,Oc1cccc(/C=N/Nc2ccc(Cl)nn2)c1O,68.6% (active)
23,Cc1ccc(C(=O)Nc2ccc(NC(=O)c3cccs3)cc2)c(C)c1,-14.7%

row,Structure (SMILES),inhibition
1,CCOc1ccccc1NC(=O)Cc1cccs1,2.43%
2,CCN(C(=O)COC(=O)CCC(=O)c1cccs1)C1CCCCC1,18.7%
3,C[C@H](CO)N1C[C@H](C)[C@@H](CN(C)S(=O)(=O)c2ccc(F)cc2)Oc2ccc(NC(=O)CCC(F)(F)F)cc2C1=O,-5.06%
4,Fc1ccccc1-c1cc2cc3c(cc2cn1)OCO3,-231%
5,CNC(=S)N/N=C/c1ccc(N2CCOCC2)s1,-16.1%
6,COc1cccc2cc(C(N)=O)/c(=N\NC(=O)c3ccccc3)oc12,56.6% (active)
7,O=C(NNC(=O)c1cc(S(=O)(=O)N2CCCCC2)ccc1Cl)c1ccccc1O,16.6%
8,c1ccc(-c2cc3c(NCC4COc5ccccc5O4)ncnc3s2)cc1 (stereo unspecified),31.6%
9,Cc1nn(Cc2ccc(Cl)cc2)c(Cl)c1/C=N/NC(=O)c1cccnc1,-2.65%
10,COc1ccc2nc(NC(=O)NC3CCCCC3)sc2c1,-142%
11,Cc1nnnn1/C(=C\c1ccccc1)C(=O)OCC(=O)N1CC2(C)CC1CC(C)(C)C2 (stereo unspecified),57.8% (active)
12,CCN=c1sc(C(=O)Nc2ccccc2)c(C)n1CC,18.2%
13,COc1ccc(N2CCN(S(=O)(=O)CCNC(=O)C34CC5CC(CC(C5)C3)C4)CC2)cc1,17.2%
14,O=C(COC(=O)c1ccccc1)c1ccc2c(c1)OCCO2,35.8%
15,CC(C)NC(=O)CCCn1c(=S)[nH]c2cc3c(cc2c1=O)OCO3,-5.62%
16,COc1ccc(C(=O)Cc2cnn(-c3ccccc3)c2)c(O)c1,-156%
17,OCC[C@H]1C[C@H](O)[C@@H](O)[C@]2(CCCCO2)O1,-0.668%
18,COc1cc(NC(=O)c2[nH]cnc2C(N)=O)cc(C(=O)Nc2cccc(C(F)(F)F)c2)c1,97.2% (active)
19,Cc1c(C=O)c2ccccc2n1CCOc1ccccc1,11.3%
20,O=C(N/N=C/c1cccc(O)c1)c1cc2c(ccc3ccccc32)o1,-1.11%
21,O=C(CCCCCN1C(=O)c2cccc3cccc(c23)C1=O)NCc1ccco1,2.52%
22,COc1cc(Cl)cc(C2NC(=O)NC(C)=C2C(=O)NCc2ccccc2)c1O (stereo unspecified),-8.24%
23,CCNS(=O)(=O)c1ccc(NC(=O)Nc2cccc(C(F)(F)F)c2)cc1,52.6% (active)

row,Structure (SMILES),inhibition
1,CCc1cc2cc(OC)ccc2nc1SCC(=O)Nc1cc(OC)c(OC)cc1C(=O)O,17%
2,CCN(C(=O)Cc1c(C(=O)O)n(CC)c2ccccc12)c1ccccc1C,13.2%
3,COc1cccc(CNC(=O)Cc2csc(Nc3nc(=S)[nH]c4ccccc34)n2)c1,60.5% (active)
4,COc1cccc(OC)c1C(=O)Nc1sc2c(c1C(N)=O)CCCC2,19%
5,C=CCC[C@H](Cc1ccc(F)cc1)C(=O)OC[C@@H](Cc1c[nH]c2ccccc12)NC(=O)[C@H](CC=C)CC(=O)N[C@H](CO)Cc1ccccc1,38.1%
6,Brc1ccc(C2=CC(c3ccco3)n3ncnc3N2)cc1 (stereo unspecified),11.6%
7,Cc1ccccc1-n1nnc2c(=O)oc3ccccc3c21,8.39%
8,Cc1cc2oc(C(=O)Nc3c(C)n(C)n(-c4ccccc4)c3=O)c(C)c2cc1Cl,23.4%
9,Cc1[nH]n(C(N)=S)c(=O)c1N=Nc1ccc(Cl)cc1Cl,-31.8%
10,Cc1c(NC(=O)C(C)OC(=O)c2ccccc2O)c(=O)n(-c2ccccc2)n1C (stereo unspecified),13.1%
11,CC1(C(=O)NNC(=S)NCC2CCCO2)CC1(Cl)Cl (stereo unspecified),9.98%
12,CN(CC(=O)NC(=O)Nc1ccccc1F)Cc1ccccc1,-18%
13,O=C(CN1CCN(C2CCS(=O)(=O)C2)CC1)N1N=C(c2ccc(Cl)cc2)CC1c1ccco1 (stereo unspecified),26.2%
14,CCOc1ccc(C(C)=O)cc1COC(=O)c1cnc(Cl)c(Cl)c1,97.4% (active)
15,NC(=O)Cc1nc2scc(-c3ccc(Cl)cc3)c2c(=O)[nH]1,-0.903%
16,O=[N+]([O-])c1cc(S(=O)(=O)Nc2cccc(Cl)c2)ccc1N=Nc1c(O)[nH]c2ccccc12,97.4% (active)
17,Brc1ccc2ncnc(NCc3cccnc3)c2c1,73.1% (active)
18,CC(=O)NCc1ccc(-c2csc(NC(=O)CCCc3nc4ccccc4c(=O)[nH]3)n2)cc1,6.81%
19,C=CCn1c2ccccc2c2nnc(SCc3[nH]c(=O)[nH]c3C(=O)CCCCC(=O)OCC)nc21,26.8%
20,CCC12CN3CC(CC)(CN(C1)C31C(=O)N(C)c3ccc(C)cc31)C2=O (stereo unspecified),5.2%
21,COc1cc(SC)ccc1C(=O)Nc1cc(C)ccn1,-133%
22,CC(=NCc1ccco1)C1=C(O)c2ccccc2C1=O,-27.5%
23,Cc1n[nH]c(C)c1S(=O)(=O)N1CCCC(C(=O)Nc2ccc(Br)cc2)C1 (stereo unspecified),18.8%

row,Structure (SMILES),inhibition
1,CCc1ccc(OCC(O)CN2CCN(CCO)CC2)cc1 (stereo unspecified),19.2%
2,Cc1ccc(-c2ccc(/C=C(\C#N)C(N)=S)o2)c([N+](=O)[O-])c1,-46.3%
3,CC(Sc1ccccc1F)C(=O)Nc1cccc(S(=O)(=O)N2CCOCC2)c1 (stereo unspecified),8.39%
4,COc1cccc(/C=N/Nc2ccc(Cl)nn2)c1,-64.5%
5,Cc1c(CN2CCC(CO)(CCOc3ccccc3)CC2)[nH]c2ccc(Cl)cc12,89.6% (active)
6,Cc1ccc(OCc2nnc(NC(=O)OCC(C)C)s2)cc1,-16.4%
7,CCOc1cc(/C=N/NC(=O)c2cc(-c3ccccc3)nc3ccccc23)ccc1O,-10.1%
8,Cc1ccc2[nH]c(=O)c(CN(CCCN(C)C)C(=O)Nc3cccc(Cl)c3)cc2c1,66.9% (active)
9,CCn1cc(CN2CCC(C(=O)Nc3cccc(-c4cccc(Cl)c4)c3)CC2)c(C)n1,86.6% (active)
10,CC(C)C1C2=C(CC(C)(C)CC2=O)ON1c1ccccc1 (stereo unspecified),16.1%
11,COc1ccc(Nc2oc(-c3ccccc3Cl)nc2C#N)cc1,59.3% (active)
12,COc1ccc(/C=C2\SC(=S)N(CCC(=O)Nc3ccccn3)C2=O)cc1OC,76.7% (active)
13,Cc1ccc(-c2ccc(=O)n(CC(=O)NCCCN3CCCCC3)n2)cc1,2.15%
14,CCN(CC)c1ccc(/C=N/Nc2nc(C)cc(C)n2)c(O)c1,72.9% (active)
15,C[C@@H]1CN([C@@H](C)CO)C(=O)c2cccc(NS(=O)(=O)c3ccc(F)cc3)c2O[C@H]1CN(C)C(=O)NC1CCCCC1,-2.62%
16,CCc1ccc(OCC2c3cc(OC)c(OC)cc3CCN2C(C)=O)cc1 (stereo unspecified),6.86%
17,COC(=O)NC1(C(F)(F)F)NC(=O)N(C2CCCCC2)C1=O (stereo unspecified),-5.21%
18,COc1cc(OC)c(/C=N/NC(=O)c2ccc([N+](=O)[O-])cc2)cc1Br,46.6%
19,Oc1ccc(Br)cc1/C=N/Nc1ccccn1,84.7% (active)
20,Cc1c(CC(=O)NCCCCCC(=O)O)c(=O)oc2cc3occ(-c4ccccc4)c3cc12,7.02%
21,CNC(=O)c1ccsc1NC(=O)c1ccc(S(=O)(=O)N2CCc3ccccc32)cc1,38%
22,COc1ccc(CN2C(=O)CC(Cc3ccc(C)cc3)C2=O)cc1OC (stereo unspecified),5.73%
